Rab7 wt modul: modulators of GTP binding to dog Rab7 wildtype GTPase | GST-Rab7 beads, fluorescent GTP binding, flow cytometry; actives lie on both sides; untreated = 100%, excess cold GTP = 0% | GTP binding activity (percent of control), % at 10 µM | actives 0.055% (n = 190,000) | AID 758;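 active = fluorescent GTP binding to Rab7 beads changed by at least 20 points from the 100% baseline, either direction, mostly lower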;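 also: median green fluorescence of bound Bodipy-FL-GTP per Rab7 bead population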
Rab2 wt GTP: changes GTP binding to wildtype dog Rab2A, up or down; P61105; actives 0.19% (n = 190,000); GTP binding activity, % at 10 µM; GST-Rab2 wt beads, Bodipy-GTP binding, flow cytometry;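 active = GTP binding activity at least 20 points away from 100%, either lowered or raised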
Rac1 wt modul: human Rac1 wildtype GTP binding, inhibitors and activators. GST-Rac1 beads, fluorescent GTP binding, flow cytometry; actives lie on both sides; 0 = cold GTP competed, 100 = untreated. GTP binding activity (% of control), % at 10 µM. AID 757. P63000. actives 0.27% (n = 190,000);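 active = GTP binding activity at least 20 points away from the 100% control level, either lower or higher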
Rac1 act GTP bind: human Rac1 activated mutant GTP binding change; P63000; percent activity (GTP binding), % at 10 µM; GST-Rac1 activated beads, fluorescent GTP binding, flow cytometry; actives lie on both sides; 100% means binding = to untreated wells; actives 0.11% (n = 190,000);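 active = GTP binding at least 20 percentage points away from the 100% baseline, in either direction, so actives lie on both sides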
HRas wt GTP bind: human HRas wildtype GTP binding, change in either direction | P01112 | GST-Ras wt beads, Bodipy-FL-GTP binding, flow cytometry; actives lie on both sides | GTP binding activity, % at 10 µM | actives 0.14% (n = 190,000) | AID 759;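 active = GTP binding activity at least 20% away from the 100% baseline, either lowered as inhibitor or raised as activator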
Target sequence (P01112 whole entry, looked up): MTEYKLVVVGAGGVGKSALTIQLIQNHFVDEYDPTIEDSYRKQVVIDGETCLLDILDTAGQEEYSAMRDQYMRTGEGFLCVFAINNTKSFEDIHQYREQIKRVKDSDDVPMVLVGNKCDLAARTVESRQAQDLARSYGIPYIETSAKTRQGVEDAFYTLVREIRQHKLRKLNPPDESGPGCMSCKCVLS
Cdc42 wt: human Cdc42 wildtype GTP binding change, either direction; GST-Cdc42 beads, Bodipy-GTP binding, flow cytometry; actives lie on both sides; P60953; percent activity (GTP binding), % at 10 µM; AID 761; actives 0.2% (n = 190,000);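 active = percent activity GTP binding at least 20 points away from the 100% baseline, either down as inhibitor or up as activator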;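 also: median bead fluorescence of bound Bodipy-FL-GTP at 100 nM; below 100% means less GTP binding so inhibitor and above means activator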
Target sequence (P60953 whole entry, looked up): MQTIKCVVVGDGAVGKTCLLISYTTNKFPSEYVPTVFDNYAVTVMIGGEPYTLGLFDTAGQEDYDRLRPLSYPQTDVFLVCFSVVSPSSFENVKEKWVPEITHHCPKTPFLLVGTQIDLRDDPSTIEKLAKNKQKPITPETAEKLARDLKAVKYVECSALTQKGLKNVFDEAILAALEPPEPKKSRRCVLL
Numbers stand for hits; [ ] = another dose, or the depositor's remark. Sampled rows, rich in hits. Any-hit rate of the full collection: about 0.4%.

How did Cc1cc(N/N=C/c2ccc(O)cc2O)nc(-c2ccccc2O)n1 do in these assays?
Rab7 wt modul: inactive; Rab2 wt GTP: 77.0; Rac1 wt modul: 71.0; Rac1 act GTP bind: inactive; HRas wt GTP bind: 79.0; Cdc42 wt: inactive

Results for O=C(Nc1cccc(Cl)c1)Nc1ccnc(-c2cccnc2)n1 ?
Rab7 wt modul: inactive; Rab2 wt GTP: 67; Rac1 wt modul: 77; Rac1 act GTP bind: inactive; HRas wt GTP bind: 67; Cdc42 wt: 64

Results for O=c1[nH]c(N/N=C\c2ccc3c(c2)OCO3)nc2ccccc12 ?
Rab7 wt modul: inactive; Rab2 wt GTP: 77; Rac1 wt modul: 67; Rac1 act GTP bind: inactive; HRas wt GTP bind: 80; Cdc42 wt: 78

Results for O=C(O)Cc1coc2cc3c(cc12)CCC3 ?
Rab7 wt modul: 79; Rab2 wt GTP: inactive; Rac1 wt modul: inactive; Rac1 act GTP bind: inactive; HRas wt GTP bind: inactive; Cdc42 wt: inactive

Results for O=C1CCCC(O)=C1C=NCc1ccccc1 ?
Rab7 wt modul: inactive; Rab2 wt GTP: inactive; Rac1 wt modul: inactive; Rac1 act GTP bind: inactive; HRas wt GTP bind: inactive; Cdc42 wt: inactive

What do the screens show for `Cc1c(NS(=O)(=O)c2ccc3c(c2)n(C)c(=O)n3C)c(=O)n(-c2ccccc2)n1C`?
Rab7 wt modul: inactive; Rab2 wt GTP: inactive; Rac1 wt modul: inactive; Rac1 act GTP bind: inactive; HRas wt GTP bind: inactive; Cdc42 wt: inactive

What do the screens show for `c1ccc(CN(Cc2ccccc2)c2nn[nH]n2)cc1`?
Rab7 wt modul: inactive; Rab2 wt GTP: inactive; Rac1 wt modul: inactive; Rac1 act GTP bind: inactive; HRas wt GTP bind: inactive; Cdc42 wt: inactive

How did Cc1ccc(OCC(=O)N2CCc3ccccc3C2)c([N+](=O)[O-])n1 do in these assays?
Rab7 wt modul: inactive; Rab2 wt GTP: inactive; Rac1 wt modul: inactive; Rac1 act GTP bind: inactive; HRas wt GTP bind: inactive; Cdc42 wt: inactive

What do the screens show for `O=C(c1ccc(COCC(F)(F)F)o1)N1CCCC1`?
Rab7 wt modul: inactive; Rab2 wt GTP: inactive; Rac1 wt modul: inactive; Rac1 act GTP bind: inactive; HRas wt GTP bind: inactive; Cdc42 wt: inactive

What do the screens show for `O=C(CCc1ccc(S(=O)(=O)NCCc2ccccc2)cc1)Nc1ccc2c(c1)OCO2`?
Rab7 wt modul: 24.0; Rab2 wt GTP: 34.0; Rac1 wt modul: 33.0; Rac1 act GTP bind: 35.0; HRas wt GTP bind: 39.0; Cdc42 wt: 35.0

How did COc1cc(S(=O)(=O)Nc2ccc(Br)cc2)ccc1N do in these assays?
Rab7 wt modul: inactive; Rab2 wt GTP: inactive; Rac1 wt modul: inactive; Rac1 act GTP bind: inactive; HRas wt GTP bind: inactive; Cdc42 wt: inactive

How did CCOC(=O)c1nc(NCc2cccnc2)c2ccccc2n1 do in these assays?
Rab7 wt modul: inactive; Rab2 wt GTP: inactive; Rac1 wt modul: inactive; Rac1 act GTP bind: inactive; HRas wt GTP bind: inactive; Cdc42 wt: inactive

How did CCOc1ccc(C2=Nn3c(nnc3-c3ccco3)SC2)cc1 do in these assays?
Rab7 wt modul: inactive; Rab2 wt GTP: 76; Rac1 wt modul: inactive; Rac1 act GTP bind: inactive; HRas wt GTP bind: 77; Cdc42 wt: 77

What do the screens show for `COc1cc(C(=O)NNC(=S)Nc2ccc(S(N)(=O)=O)cc2)cc(OC)c1OC`?
Rab7 wt modul: inactive; Rab2 wt GTP: inactive; Rac1 wt modul: inactive; Rac1 act GTP bind: inactive; HRas wt GTP bind: inactive; Cdc42 wt: inactive

How did CCC(C(=O)NC1CCCC1)N(C(=O)Cn1nnc(-c2ccc(C)o2)n1)c1cnc2ccccc2c1 (stereo not drawn) do in these assays?
Rab7 wt modul: inactive; Rab2 wt GTP: inactive; Rac1 wt modul: 125[activator]; Rac1 act GTP bind: inactive; HRas wt GTP bind: inactive; Cdc42 wt: inactive

What do the screens show for `CCOC(=O)N1CCN(C(=O)CCc2ccc(S(=O)(=O)NCCc3ccccc3)cc2)CC1`?
Rab7 wt modul: 20.0; Rab2 wt GTP: 32.0; Rac1 wt modul: 29.0; Rac1 act GTP bind: 32.0; HRas wt GTP bind: 37.0; Cdc42 wt: 33.0

What do the screens show for `O=C(COC(=O)/C=C/c1cccc([N+](=O)[O-])c1)NCc1ccc2c(c1)OCO2`?
Rab7 wt modul: inactive; Rab2 wt GTP: inactive; Rac1 wt modul: inactive; Rac1 act GTP bind: 79; HRas wt GTP bind: inactive; Cdc42 wt: inactive

What do the screens show for `CCOc1ccc(N=Nc2c(C)noc2C)cc1`?
Rab7 wt modul: inactive; Rab2 wt GTP: inactive; Rac1 wt modul: inactive; Rac1 act GTP bind: inactive; HRas wt GTP bind: inactive; Cdc42 wt: inactive

How did O=C(c1nnsc1S(=O)(=O)c1ccc(Cl)cc1)N1CCOCC1 do in these assays?
Rab7 wt modul: inactive; Rab2 wt GTP: inactive; Rac1 wt modul: inactive; Rac1 act GTP bind: 120[activator]; HRas wt GTP bind: inactive; Cdc42 wt: inactive

What do the screens show for `Clc1ccccc1-c1ccc(/C=N/Nc2nncc(-c3ccccc3)n2)o1`?
Rab7 wt modul: inactive; Rab2 wt GTP: inactive; Rac1 wt modul: 79; Rac1 act GTP bind: inactive; HRas wt GTP bind: inactive; Cdc42 wt: inactive

What do the screens show for `Cc1ccc(-c2cn3cccc(C)c3n2)cc1`?
Rab7 wt modul: 120[activator]; Rab2 wt GTP: inactive; Rac1 wt modul: inactive; Rac1 act GTP bind: inactive; HRas wt GTP bind: inactive; Cdc42 wt: inactive

What do the screens show for `CC(C)(C)C(=O)OCC1OC(n2cnc(C(N)=O)n2)C(O)C1O` (stereo not drawn)?
Rab7 wt modul: inactive; Rab2 wt GTP: inactive; Rac1 wt modul: 120[activator]; Rac1 act GTP bind: inactive; HRas wt GTP bind: inactive; Cdc42 wt: inactive

What do the screens show for `O=C(Nn1cnc2ccccc2c1=O)c1ccccc1[N+](=O)[O-]`?
Rab7 wt modul: inactive; Rab2 wt GTP: inactive; Rac1 wt modul: inactive; Rac1 act GTP bind: inactive; HRas wt GTP bind: inactive; Cdc42 wt: inactive

Results for O=C(/C=C/c1ccccc1)NC1CCCc2ccccc21 (stereo not drawn) ?
Rab7 wt modul: inactive; Rab2 wt GTP: inactive; Rac1 wt modul: inactive; Rac1 act GTP bind: inactive; HRas wt GTP bind: inactive; Cdc42 wt: inactive

Results for S=c1[nH]nc(-c2ccco2)n1-c1ccc(Cl)cc1 ?
Rab7 wt modul: inactive; Rab2 wt GTP: inactive; Rac1 wt modul: inactive; Rac1 act GTP bind: 78.0; HRas wt GTP bind: inactive; Cdc42 wt: inactive

Results for CC[C@H](C)[C@H](NC(N)=O)C(=O)Nc1ccccc1F ?
Rab7 wt modul: inactive; Rab2 wt GTP: inactive; Rac1 wt modul: inactive; Rac1 act GTP bind: inactive; HRas wt GTP bind: inactive; Cdc42 wt: inactive

How did COc1cc2c(cc1OC)-c1cc(NC3CCCCCC3)nc(=O)n1CC2 do in these assays?
Rab7 wt modul: inactive; Rab2 wt GTP: 75; Rac1 wt modul: inactive; Rac1 act GTP bind: inactive; HRas wt GTP bind: 75; Cdc42 wt: 77

Results for Cc1cccc(NCC(O)Cn2cnc3c2c(=O)n(C)c(=O)n3C)c1 (stereo not drawn) ?
Rab7 wt modul: inactive; Rab2 wt GTP: inactive; Rac1 wt modul: inactive; Rac1 act GTP bind: inactive; HRas wt GTP bind: inactive; Cdc42 wt: inactive

How did Cc1ccccc1Nc1nc(NCc2ccco2)c2ccccc2n1 do in these assays?
Rab7 wt modul: inactive; Rab2 wt GTP: inactive; Rac1 wt modul: inactive; Rac1 act GTP bind: inactive; HRas wt GTP bind: inactive; Cdc42 wt: inactive

Bioassay records deposited in PubChem by NMMLSC.
